Among all 39,000 compounds or so, about 220 (0.56%) showed activity. The list comes from a sample in which actives are over-represented; it also holds similar structures and randomly drawn compounds. Values without a mark were called inactive.
System: Escherichia coli K-12 BW25113
Test: relative growth (OD600 normalised to plate interquartile mean) (fraction); higher = less growth inhibition, active = 0.2 or less
Details: 50 µM; LB; incubation time: overnight (16-24 h)
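Note: Wild-type cells incubated without shaking, value is the mean of two biological replicates.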

Point of comparison: CCC1OC(=O)CC(O)C(C)C(OC2OC(C)C(OC3CC(C)(O)C(O)C(C)O3)C(N(C)C)C2O)C(CC=O)CC(C)C(=O)C=CC(C)=CC1COC1OC(C)C(O)C(OC)C1OC.O=C(O)C(O)C(O)C(=O)O (stereo not given), relative growth 1.09. Against it:
- C[C@@H]1CN([C@H](C)CO)C(=O)c2ccccc2-c2ccccc2CO[C@@H]1CN(C)S(=O)(=O)c1cn(C)cn1 — lower, 0.997
- O=C(C[C@H]1CC[C@H]2[C@@H](COC[C@@H](O)CN2S(=O)(=O)c2ccccc2)O1)N1CCOCC1 — lower, 0.964
- CC1(C)S[C@H]2[C@@H](NC(=O)[C@@H](N)c3ccccc3)C(=O)N2[C@@H]1C(=O)O — lower, 1.01
- CC1(C)SC2C(NC(=O)C(N)c3ccccc3)C(=O)N2C1C(=O)[O-].[Na+] (stereo not given) — lower, 1.06
- CC1(C)SC2C(NC(=O)C(N)c3ccc(O)cc3)C(=O)N2C1C(=O)O (stereo not given) — higher, 1.1
- CC1(C)S[C@@H]2[C@H](NC(=O)[C@H](N)c3ccc(O)cc3)C(=O)N2[C@H]1C(=O)O — lower, 0.516
- CN(C)CCCNC(=O)C[C@H]1CC[C@H]2[C@@H](COC[C@@H](O)CN2C(=O)c2cc(Cl)cc(Cl)c2)O1 — lower, 0.968
- COc1cc(N)ccn1 — lower, 1.07
- O=C(C[C@H]1C[C@H]2c3cc(NS(=O)(=O)c4ccc(F)cc4)ccc3O[C@H]2[C@H](CO)O1)NCc1ccccn1 — lower, 0.998
- OC[C@@H](O)[C@H]1O[C@H](c2ccccc2)OC[C@@H]1O — lower, 1.05
- COc1ccc(S(=O)(=O)Nc2ccc3c(c2)C(=O)N([C@H](C)CO)C[C@@H](C)[C@@H](CN(C)C(=O)Nc2c(C)noc2C)O3)cc1 — lower, 1
- CSC1=N[C@@]2(C)CCCC[C@@H]2c2c1ccc1ccccc21 — lower, 1.01
- COc1ccc(C(=O)Nc2ccc3c(c2)C(=O)N(C)[C@@H]2CC[C@H](CC(=O)NCC4CC4)O[C@@H]2CO3)cc1 — lower, 0.982
- Cc1ccc(S(=O)(=O)Nc2ccc3c(c2)C(=O)N([C@@H](C)CO)C[C@H](C)[C@@H](CN(C)S(=O)(=O)c2cn(C)cn2)O3)cc1 — lower, 0.932
- C[C@@H]1CCCCO[C@@H](CN(C)S(C)(=O)=O)[C@H](C)CN([C@H](C)CO)C(=O)c2cc(NS(=O)(=O)c3ccccc3)ccc2O1 — lower, 0.997
- C[C@H](NC(=O)[C@@H](Cc1ccc2ccccc2c1)NC(=O)[C@@H](C)N)C(=O)N[C@@H](Cc1c[nH]c2ccccc12)C(=O)N[C@H](Cc1ccccc1)C(=O)N[C@@H](CCCCN)C(N)=O — lower, 0.98
- NCCCC[C@@H](N)C(=O)N[C@@H](Cc1c[nH]c2ccccc12)C(=O)N[C@@H](CCCCN)C(=O)O — lower, 0.994
- Cc1noc(C)c1S(=O)(=O)Nc1ccc2c(c1)C(=O)N([C@H](C)CO)C[C@@H](C)[C@H](CN(C)S(=O)(=O)c1ccc(Cl)cc1)O2 — lower, 1
- COc1ccc(C#Cc2ccc3c(c2)O[C@@H](CN(C)C(=O)CN2CCOCC2)[C@@H](C)CN([C@H](C)CO)S3(=O)=O)cc1 — lower, 0.997
- COCCNC(=O)C[C@H]1C[C@H]2c3cc(NS(C)(=O)=O)ccc3O[C@H]2[C@H](CO)O1 — lower, 1.01
- C(=C\c1ccccc1)/CSc1ncnc2c1oc1ccccc12 — lower, 1.02
- CC(=CC(=O)OCCCCCCCCC(=O)O)CC1OCC(CC2OC2C(C)C(C)O)C(O)C1O (stereo not given) — lower, 0.526
- C[C@@H]1CN([C@@H](C)CO)C(=O)c2cc(-c3cccc(C(=O)N(C)C)c3)cnc2O[C@H]1CN(C)C(=O)Cc1ccccn1 — lower, 0.986
- CC[C@H]1OC(=O)C[C@@H](O)[C@H](C)[C@@H](O[C@@H]2O[C@H](C)[C@@H](O[C@H]3C[C@@](C)(O)[C@@H](O)[C@H](C)O3)[C@H](N(C)C)[C@H]2O)[C@@H](CC=O)C[C@@H](C)C(=O)/C=C/C(C)=C/[C@@H]1CO[C@@H]1O[C@H](C)[C@@H](O)[C@@H](OC)[C@H]1OC — lower, 0.971
- Nc1ccccc1C(=O)NCCN1CCNC1=O — lower, 1.01
- OC[C@@H](O)[C@@H](O)[C@@H](O)[C@@H](O)[C@@H](O)CO — lower, 1
- C[C@H](CO)N1C[C@H](C)[C@H](CN(C)C(=O)Nc2ccc(C(F)(F)F)cc2)Oc2ccc(NS(=O)(=O)c3ccc(F)cc3)cc2C1=O — lower, 0.994
- c1n[nH]nc1SSc1cn[nH]n1 — lower, 0.536
- C[C@H](CO)N1C[C@H](C)[C@H](CN(C)S(C)(=O)=O)Oc2c(NC(=O)c3ccc(-c4nccs4)cc3)cccc2C1=O — lower, 0.995
- CCCN(C)C[C@@H]1OCCCC[C@H](C)Oc2ccc(NC(=O)CCC(F)(F)F)cc2C(=O)N([C@@H](C)CO)C[C@@H]1C — lower, 1
- C[C@H](CO)N1C[C@H](C)[C@H](CN(C)Cc2ccccc2)OCCCC[C@H](C)Oc2ccc(NC(=O)C3CCCCC3)cc2C1=O — lower, 1.01
- COc1ccc2cc1Oc1ccc(cc1)CC1c3c(cc4c(c3Oc3cc5c(cc3OC)CCN(C)C5C2)OCO4)CCN1C (stereo not given) — lower, 0.844
- COc1ccc2cc1Oc1ccc(cc1)C[C@H]1c3c(cc4c(c3Oc3cc5c(cc3OC)CCN(C)[C@@H]5C2)OCO4)CCN1C — lower, 0.993
- C[C@H](CO)N1C[C@H](C)[C@H](CN(C)Cc2ccccc2)Oc2c(NC(=O)Nc3cccc4ccccc34)cccc2C1=O — lower, 1
- Cc1ccc(S(=O)(=O)Nc2ccc3c(c2)C(=O)N([C@H](C)CO)C[C@@H](C)[C@@H](CN(C)C(=O)c2ccccc2)OCCCC[C@H](C)O3)cc1 — lower, 1.01

With CC1(C)S[C@@H]2[C@H](NC(=O)[C@H](N)c3ccccc3)C(=O)N2[C@H]1C(=O)OCOC(=O)[C@@H]1N2C(=O)C[C@H]2S(=O)(=O)C1(C)C the relative growth was 0.107 (active).
With CCOC(=O)OC(C)OC(=O)C1N2C(=O)C(NC(=O)C(N)c3ccccc3)C2SC1(C)C.Cl (stereo not given) the relative growth was 0.0511 (active).
In the case of CC(N)O.Cc1cc(CC(C)CC(C)(C)C)n(O)c(=O)c1 (stereo not given), the relative growth is reported as 0.0449 (active).
For NCCCC[C@H](NC(=O)[C@@H](NC(=O)[C@H](Cc1c[nH]c2ccccc12)NC(=O)[C@H](CCCCN)NC(=O)[C@H](CCCCN)NC(=O)[C@H](Cc1c[nH]c2ccccc12)NC(=O)[C@H](Cc1c[nH]c2ccccc12)NC(=O)[C@H](CCCCN)NC(=O)[C@@H](N)CCCCN)C(c1ccccc1)c1ccccc1)C(N)=O, the relative growth was 0.149 (active).
For C/C(=C\C(=O)OCCCCCCCCC(=O)O)C[C@@H]1OC[C@H](C[C@@H]2O[C@H]2[C@@H](C)[C@H](C)O)[C@@H](O)[C@H]1O, the relative growth was 0.166 (active).
For CC[C@H]1OC(=O)C[C@@H](O)[C@H](C)[C@@H](O[C@@H]2O[C@H](C)C[C@H](N(C)C)[C@H]2O)[C@@H](CC=O)C[C@@H](C)C(=O)/C=C/[C@]2(C)O[C@H]2[C@@H]1C, the relative growth was 0.149 (active).
N[C@@H]1CN(c2c(F)cc3c(=O)c(C(=O)O)cn([C@@H]4C[C@@H]4F)c3c2Cl)CC12CC2 was tested, and the relative growth was 0.0347 (active).
Cl.NC1CCN(c2c(F)cc3c(=O)c(C(=O)O)cn(C4CC4)c3c2Cl)C1 (stereo not given) was tested, and the relative growth was 0.0438 (active).
For COc1ccc2c(c1OC)C(=O)OC2C1c2c(cc3c(c2OC)OCO3)CCN1C.Cl (stereo not given), the relative growth was 0.0513 (active).
